According to PubChem BioAssay:
Calls of active or inactive are those of the source. Unless noted, how the calls were made is not given here.

Tests used:
[1] = anti-His antibody binders, primary screen, artefact control for SMM control protein annotation, biochemical, small-molecule microarray, 635 nm fluorescence (AID 1128); settings: anti-His Alexa647 antibody binding, higher = more signal;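 further: score merges feature fluorescence with signal-to-noise for each printed compound spot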
[2] = system: Human papillomavirus type 1a E7 protein (residues 1-88); assay: HPV1a E7 small-molecule binders, primary screen, biochemical, small-molecule microarray, residues 1-88, 635 nm (AID 1129); settings: small-molecule microarray binding, fluorescence 635 nm; higher = more signal
[3] = target: Focal adhesion kinase 1 (Homo sapiens) (UniProt Q05397); assay: small-molecule microarray binders of FAK, primary screen, biochemical, 635/667 nm fluorescence, BSA, DTT (AID 1130); settings: PTK2 binding, 635 nm fluorescence, higher = more signal;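 further: composite of spot emission at 667 nm and signal to noise over triplicate slides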
Sequence of Focal adhesion kinase 1 (Homo sapiens) (Q05397 whole entry, looked up): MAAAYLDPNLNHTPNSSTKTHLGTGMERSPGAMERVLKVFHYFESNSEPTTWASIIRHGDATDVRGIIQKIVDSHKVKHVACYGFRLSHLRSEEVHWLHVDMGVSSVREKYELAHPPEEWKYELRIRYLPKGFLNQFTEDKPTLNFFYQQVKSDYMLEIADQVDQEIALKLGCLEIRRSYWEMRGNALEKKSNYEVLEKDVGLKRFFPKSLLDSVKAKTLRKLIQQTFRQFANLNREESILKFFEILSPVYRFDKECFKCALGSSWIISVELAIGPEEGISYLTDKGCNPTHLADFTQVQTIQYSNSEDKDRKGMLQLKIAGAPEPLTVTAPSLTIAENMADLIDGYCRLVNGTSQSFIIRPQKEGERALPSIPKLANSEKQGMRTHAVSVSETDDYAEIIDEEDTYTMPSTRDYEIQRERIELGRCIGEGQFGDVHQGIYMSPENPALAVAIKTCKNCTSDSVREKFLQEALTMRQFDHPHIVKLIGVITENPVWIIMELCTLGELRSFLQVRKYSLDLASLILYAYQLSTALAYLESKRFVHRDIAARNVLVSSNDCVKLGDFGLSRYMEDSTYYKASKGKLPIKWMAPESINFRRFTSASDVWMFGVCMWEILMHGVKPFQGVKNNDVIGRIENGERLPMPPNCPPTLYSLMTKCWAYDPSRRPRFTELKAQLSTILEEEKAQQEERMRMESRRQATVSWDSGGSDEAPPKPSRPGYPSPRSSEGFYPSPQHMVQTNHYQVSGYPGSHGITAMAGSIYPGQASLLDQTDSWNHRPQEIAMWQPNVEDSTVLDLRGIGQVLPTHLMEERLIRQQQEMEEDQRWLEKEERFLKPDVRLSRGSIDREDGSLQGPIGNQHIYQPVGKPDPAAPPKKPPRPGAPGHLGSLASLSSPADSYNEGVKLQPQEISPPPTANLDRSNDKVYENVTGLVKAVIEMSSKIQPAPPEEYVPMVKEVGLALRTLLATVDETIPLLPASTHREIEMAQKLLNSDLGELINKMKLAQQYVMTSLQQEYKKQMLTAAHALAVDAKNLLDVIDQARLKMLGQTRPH

[4] = system: Fibrinogen (Alexa647-labelled); assay: fibrinogen binders on compound microarrays, profiling panel, artefact control for SMM control-protein annotation, biochemical, small-molecule microarray, 635/667 nm fluorescence (AID 1131); settings: fibrinogen-A647 binding fluorescence, higher = more signal;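 further: z-score merges 667 nm fluorescence with per-spot signal-to-noise over triplicate slides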
[5] = target: Follistatin (Homo sapiens) (UniProt P19883); assay: follistatin binders on small-molecule microarrays, primary screen, biochemical, small-molecule microarray, 635/667 nm fluorescence (AID 1132); settings: FST binding, 635 nm fluorescence, higher = more signal
Sequence of Follistatin (Homo sapiens) (P19883 whole entry, looked up): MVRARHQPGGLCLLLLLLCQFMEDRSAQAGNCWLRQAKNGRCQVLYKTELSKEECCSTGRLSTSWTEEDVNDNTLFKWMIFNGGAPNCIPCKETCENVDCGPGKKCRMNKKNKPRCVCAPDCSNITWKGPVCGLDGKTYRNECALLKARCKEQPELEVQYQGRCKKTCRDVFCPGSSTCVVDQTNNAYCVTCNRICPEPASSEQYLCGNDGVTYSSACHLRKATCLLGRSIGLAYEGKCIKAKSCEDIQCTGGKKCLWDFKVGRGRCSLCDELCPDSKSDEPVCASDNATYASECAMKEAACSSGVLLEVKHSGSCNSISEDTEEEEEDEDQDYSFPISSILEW

[6] = target: Fibroblast growth factor 2 (Homo sapiens) (UniProt P09038); assay: FGF2 binders on small-molecule microarrays, primary screen, biochemical, small-molecule microarray, 635/667 nm fluorescence (AID 1133); settings: small-molecule microarray binding, FGF2, fluorescence 635/667; higher = more signal
Sequence of Fibroblast growth factor 2 (Homo sapiens) (P09038 whole entry, looked up): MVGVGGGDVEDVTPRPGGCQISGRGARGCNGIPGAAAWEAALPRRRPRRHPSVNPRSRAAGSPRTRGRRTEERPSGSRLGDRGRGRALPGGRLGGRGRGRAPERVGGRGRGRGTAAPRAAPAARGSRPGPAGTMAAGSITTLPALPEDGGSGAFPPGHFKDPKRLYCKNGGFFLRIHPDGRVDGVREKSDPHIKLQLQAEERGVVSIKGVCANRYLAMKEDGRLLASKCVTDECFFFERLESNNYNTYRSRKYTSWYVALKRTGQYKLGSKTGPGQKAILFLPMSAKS

[7] = mitochondrial membrane potential change in A549 cells, profiling panel, cell-based, JC-1 fluorescence, basal, 24 h, 100 nL (AID 1138); settings: higher = more signal;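 further: A549 lung adenocarcinoma cells under basal conditions with no added stimulus; test concentration not given here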
Lefty1 = Lefty1 binders on small-molecule microarrays, primary screen, biochemical, small-molecule microarray, 635/667 nm fluorescence (AID 1139); settings: small-molecule microarray binding, fluorescence 635/667; higher = more signal
[8] = system: wheat germ agglutinin (Triticum aestivum), Alexa647-labelled; assay: wheat germ agglutinin binders on compound microarrays, profiling panel, artefact control for SMM control-protein annotation, biochemical, small-molecule microarray, 635/667 nm fluorescence (AID 1140); settings: WGA-A647 binding, 635 nm fluorescence, higher = more signal;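 further: score merges 667 nm feature emission with signal to noise over triplicate slides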
[9] = target: Luciferin 4-monooxygenase (Photinus pyralis) (UniProt P08659); assay: firefly luciferase enzyme inhibitors, primary screen, biochemical, luminescence, purified enzyme, 2006 set (AID 1141); settings: SteadyGlo luminescence, 30 min, higher = more signal, called active from +8 up or from −8 down;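 further: cell-free assay with purified firefly luciferase at 100 ng per well in PBS; test concentration not given here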
Sequence of Luciferin 4-monooxygenase (Photinus pyralis) (P08659 whole entry, looked up): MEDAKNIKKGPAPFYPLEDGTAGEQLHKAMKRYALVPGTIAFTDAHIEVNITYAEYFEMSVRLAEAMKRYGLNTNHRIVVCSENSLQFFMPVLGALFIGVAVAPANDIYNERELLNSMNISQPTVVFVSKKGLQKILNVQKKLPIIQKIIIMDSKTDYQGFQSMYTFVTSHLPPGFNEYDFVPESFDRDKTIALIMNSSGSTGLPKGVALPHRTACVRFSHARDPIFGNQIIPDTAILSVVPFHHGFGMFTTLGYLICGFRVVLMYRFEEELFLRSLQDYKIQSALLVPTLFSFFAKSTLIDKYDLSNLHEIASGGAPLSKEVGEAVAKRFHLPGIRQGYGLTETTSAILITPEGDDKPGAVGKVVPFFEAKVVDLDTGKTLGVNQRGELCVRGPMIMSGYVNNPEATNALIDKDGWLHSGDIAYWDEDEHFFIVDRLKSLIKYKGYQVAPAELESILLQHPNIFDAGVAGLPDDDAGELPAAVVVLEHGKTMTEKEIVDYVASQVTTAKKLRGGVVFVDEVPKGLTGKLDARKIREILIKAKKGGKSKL

[10] = system: Wnt5a (protein binding on small-molecule microarray); assay: Wnt5a binders on small-molecule microarray, primary screen, biophysical, 635/667 nm fluorescence (AID 1142); settings: 635 nm fluorescence, higher = more signal;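 further: fluorescence read at 667 nm with signal to noise per printed feature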
[11] = cell viability in Huh7 cells, primary screen, cytotoxicity control for HCV replication inhibitor project, CellTiter-Glo luminescence, basal, 48 h (AID 1143); settings: Huh7 HCV replicon, higher = more signal, called active from +8 up or from −8 down;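 further: Huh7 hepatoma cells carrying a hepatitis C replication reporter with no stimulus; test concentration not given here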
[12] = P. aeruginosa biofilm formation inhibitors, primary screen, PAO1 strain, BacTiter-Glo luminescence, LB-PBS (AID 1144); settings: 12 h, higher = more signal
[13] = CREB reporter modulators without forskolin, primary screen, cell-based, PC12, CRE-LacZ reporter, unstimulated (AID 1145); settings: no forskolin, luminescence, 4.5 h, higher = more signal, called active from +8 up or from −8 down
[14] = CREB reporter modulators under forskolin, primary screen, cell-based, PC12, CRE-LacZ reporter, forskolin-stimulated (AID 1146); settings: luminescence, 4.5 h, higher = more signal, called active from +8 up or from −8 down;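 further: PC12 cells with 6xCRE LacZ reporter stimulated by forskolin 10 µM; beta-galactosidase reporter signal reflecting CREB driven transcription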
[15] = target: Streptavidin (Streptomyces avidinii) (UniProt P22629); assay: streptavidin binders on small-molecule microarray, primary screen, artefact control for SMM compound annotation, biophysical, 635/667 nm fluorescence (AID 1147); settings: streptavidin binding, higher = more signal;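 further: signal reflects streptavidin binding to arrayed compounds as a control protein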
Sequence of Streptavidin (Streptomyces avidinii) (P22629 whole entry, looked up): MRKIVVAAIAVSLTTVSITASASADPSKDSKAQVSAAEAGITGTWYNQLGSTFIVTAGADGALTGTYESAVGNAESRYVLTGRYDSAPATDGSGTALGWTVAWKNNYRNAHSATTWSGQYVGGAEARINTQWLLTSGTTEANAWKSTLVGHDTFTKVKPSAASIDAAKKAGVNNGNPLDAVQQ

[16] = small-molecule binders of probe aInhba, primary screen, biochemical, small-molecule microarray, 635/667 nm fluorescence (AID 1148); settings: higher = more signal;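 further: score merges 667nm spot fluorescence with signal-to-noise for antibody binding to printed compounds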
Torsin-1A (Homo sapiens) [17] = target: Torsin-1A (Homo sapiens) (UniProt O14656); assay: torsin A binders from cell lysate, primary screen, small-molecule microarray, wild-type, 635/667 nm (AID 1149); settings: COS7 hTOR1A-WT lysate, 635 nm fluorescence, higher = more signal
Sequence of Torsin-1A (Homo sapiens) (O14656 whole entry, looked up): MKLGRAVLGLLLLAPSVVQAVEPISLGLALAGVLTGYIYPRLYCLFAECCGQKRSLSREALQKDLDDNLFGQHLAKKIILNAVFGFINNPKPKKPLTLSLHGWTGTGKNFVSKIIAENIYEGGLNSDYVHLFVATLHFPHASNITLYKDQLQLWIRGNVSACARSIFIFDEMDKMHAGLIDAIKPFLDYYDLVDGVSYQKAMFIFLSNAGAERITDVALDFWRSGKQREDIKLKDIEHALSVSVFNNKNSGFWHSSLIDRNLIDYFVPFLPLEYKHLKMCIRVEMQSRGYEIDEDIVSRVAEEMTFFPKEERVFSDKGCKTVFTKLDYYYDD

Torsin-1A (Homo sapiens) [18] = target: Torsin-1A (Homo sapiens) (UniProt O14656); assay: small-molecule binders of mutant TOR1A in lysate, primary screen, cell lysate, small-molecule microarray, COS7 lysate, 635/667 nm fluorescence (AID 1150); settings: COS7 hTOR1A mutant lysate, 635 nm fluorescence, higher = more signal;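 further: score pools 667 nm emission and signal to noise measuring lysate protein binding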
[19] = system: Sonic hedgehog protein (Shh); assay: small-molecule binders of Shh protein, primary screen, biochemical, small-molecule microarray, 635/667 nm fluorescence (AID 1151); settings: small-molecule microarray binding, 635 nm fluorescence; higher = more signal;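 further: Shh protein binding to compounds spotted on small-molecule microarray slides; score combines spot fluorescence intensity with signal-to-noise across triplicate slides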

| SMILES | composite z-score [1] | composite z-score [2] | composite z-score [3] | composite z-score [4] | composite z-score [5] | composite z-score [6] | z-score [7] | composite z-score (Lefty1) | composite z-score [8] | z-score [9] | composite z-score [10] | z-score [11] | z-score [12] | z-score [13] | z-score [14] | composite z-score [15] | composite z-score [16] | composite z-score (Torsin-1A (Homo sapiens) [17]) | composite z-score (Torsin-1A (Homo sapiens) [18]) | composite z-score [19] |
| --- | --- | --- | --- | --- | --- | --- | --- | --- | --- | --- | --- | --- | --- | --- | --- | --- | --- | --- | --- | --- |
| COCCCNC(=O)[C@]1(CCC(=O)OC(C)(C)C)N=C(c2ccc(OCCCO)cc2)O[C@@H]1c1ccccc1 | 3.52 | 1.26 | 0.807 | 0.272 | 1.21 | -0.0959 | 0.229 | -0.989 | 1.12 | -0.127 (inactive) | 0.163 | 0.11 (inactive) | 1.2 (inactive) | 0.699 (inactive) | -0.625 (inactive) | 0.172 | 0.346 | 1.11 | 2.06 | -1.52 |
| [N-]=[N+]=NCc1ccccc1C[C@@]1(C(=O)N2CCCCC2)N=C(c2ccc(OCCCO)cc2)O[C@@H]1c1ccccc1N=[N+]=[N-] | 1.4 | 1.14 | 0.759 | 0.769 | 0.249 | 0.157 | 1.25 | -0.162 | 0.885 | -6.07 (inactive) | -0.269 | -3.28 (inactive) | 1.48 (inactive) | 0.596 (inactive) | -1.16 (inactive) | 0.75 | -0.209 | 0.704 | 0.826 | 0.0369 |
| C=CCNC(=O)[C@@H]1[C@H]2C(=O)O[C@H](c3ccccc3)[C@H](c3ccccc3)N2[C@H](c2ccccc2OCCO)[C@@]12C(=O)N(C(=O)OCCOC)c1ccc(C#CC3=CCCCC3)cc12 | 1.66 | 1.19 | 0.636 | 0.682 | 1.01 | 1.43 | -0.663 | 0.949 | 0.762 | -1.53 (inactive) | 0.18 | -4.3 (inactive) | -0.348 (inactive) | 0.0614 (inactive) | -1.49 (inactive) | 0.497 | -0.146 | 0.458 | 0.669 | 0.634 |
| C=C[C@@H](COC(C)=O)NS(=O)(=O)c1ccc(Br)cc1 | 0.188 | 0.374 | 0.0776 | 0.156 | 0.635 | 0.617 | -0.367 | 0.283 | 0.428 | -0.823 (inactive) | -0.0143 | -2.37 (inactive) | -0.446 (inactive) | 0.904 (inactive) | 0.344 (inactive) | 0.0981 | -0.0589 | 0.825 | 0.357 | -0.0658 |
| CC1CC/C=C\[C@H]2OC34C=CCN(C(C)C)C(=O)[C@H]3N(CCCCCO)C(=O)[C@@H]4C2C(=O)O1 (stereo not given in full) | -1.07 | -1.71 | -0.6 | -1.29 | -0.985 | -1.17 | 1.68 | -1.42 | -0.892 | -1.39 (inactive) | -0.432 | -0.262 (inactive) | 1.39 (inactive) | 1.67 (inactive) | -0.478 (inactive) | -1.16 | -0.157 | -1.14 | -0.751 | -0.375 |
| CC(CO)N1C(=O)[C@@H]2C3C(=O)OCCC/C=C\[C@H]3OC23C=CCN(Cn2nnc4ccccc42)C(=O)[C@@H]13 (stereo not given in full) | 3.15 | -0.589 | -0.923 | -0.326 | -0.171 | -0.614 | 0.918 | -0.13 | -0.276 | 0.196 (inactive) | -0.275 | 0.39 (inactive) | -1.36 (inactive) | -0.358 (inactive) | -0.691 (inactive) | -0.521 | -0.024 | -1.02 | -0.296 | 0.276 |
| Cc1ccc(S[C@]2(C(=O)NC3CC3)CC(=O)N(Cc3ccccc3Cl)[C@@H]2c2ccc(CO)cc2I)cc1 | 2.99 | 1.05 | 1.31 | 0.811 | 1.45 | 1.67 | 0.677 | 0.101 | 0.277 | 0.352 (inactive) | 1.3 | -1.5 (inactive) | -0.637 (inactive) | 0.145 (inactive) | 1.13 (inactive) | 0.163 | 0.0471 | 0.765 | 1.01 | 1.67 |
| C=CCN1Cc2ccccc2C[C@@]2(N=C(c3ccc(OCCCO)cc3)O[C@H]2c2ccccc2)C1=O | 0.69 | 1.24 | 0.649 | 0.801 | 0.749 | 0.955 | 0.943 | 0.0744 | 0.98 | -0.668 (inactive) | 0.762 | -5.03 (inactive) | -0.8 (inactive) | -0.23 (inactive) | -1.51 (inactive) | 0.0967 | 0.0471 | 0.233 | 0.983 | 1.05 |
| O=C1C[C@]2(c3ccc([N+](=O)[O-])cc3)C(=O)N(Cc3ccccc3)c3cc(CO)ccc3[C@H]2N1CC12CC3CC(CC(C3)C1)C2 | -1.43 | -0.835 | -0.536 | -1.28 | -1.06 | -0.653 | -0.0834 | -1.17 | -0.786 | -0.271 (inactive) | -0.186 | 0.349 (inactive) | 0.435 (inactive) | -0.491 (inactive) | 0.245 (inactive) | -1.04 | -0.325 | -0.659 | 0.263 | -0.419 |
| COCCOC(=O)N1C(=O)[C@@]2(c3cc(C#CC4(O)CCCCCC4)ccc31)[C@H](C(=O)N1CCCCCCC1)[C@H]1C(=O)O[C@H](c3ccccc3)[C@H](c3ccccc3)N1[C@@H]2c1ccc(OCCO)cc1 | 2.68 | 1.24 | 1.13 | 0.95 | 1.49 | 1.77 | -1.18 | 1.7 | 1.09 | -2.13 (inactive) | 1.19 | -3.66 (inactive) | 0.629 (inactive) | 0.623 (inactive) | -0.532 (inactive) | 2.63 | 1.85 | 1.25 | 1.8 | 2.17 |
| [N-]=[N+]=NCc1ccccc1[C@H]1OC(c2ccc(OCCCO)cc2)=N[C@@]1(CCS(=O)(=O)c1ccccc1)C(N)=O | 2.08 | 1.18 | 0.238 | 1 | 1.18 | 1.26 | -1.14 | -0.456 | 1.16 | -3.95 (inactive) | 0.524 | -0.0602 (inactive) | 0.456 (inactive) | -0.678 (inactive) | 0.237 (inactive) | 1.8 | 0.182 | 1.87 | 1.76 | -0.384 |
| C=CCOC(=O)[C@H]1[C@@H]2C(=O)O[C@@H](c3ccccc3)[C@@H](c3ccccc3)N2[C@@H](c2ccc(OCCOC(=O)[C@H]3C[C@H]4C(=O)N[C@@H](CCCC[N+](C)(C)C)C(=O)N4[C@H]3c3cccc(OCCO)c3)cc2)[C@]12C(=O)Nc1ccc(I)cc12 | 1.21 | 0.915 | 0.293 | 0.82 | 1.34 | 1.7 | -1.45 | 0.761 | 0.19 | -0.678 (inactive) | 0.419 | -0.587 (inactive) | -1.08 (inactive) | 0.415 (inactive) | -0.0044 (inactive) | -0.0117 | -0.13 | 0.485 | 0.29 | 1.03 |
